A selection: hits, their analogues and other compounds. The true share with any hit is near 1.4%.
MT1-MMP txn act: MT1-MMP promoter transcription activation | HT1080 MT1-MMP promoter luciferase reporter, luminescence, overnight; stronger effect = higher value | activation factor at 10 µM | 86,000 tested, 0.16% active | AID 750;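 active = activation factor of at least 2 for MT1-MMP transcription at 10 µM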
S1P2 agonist: activates the human S1P2 receptor. O95136. S1P2-expressing cell line, agonist reporter read-out. activation, % at 4.5 µM. 97,000 tested, 0.46% active. AID 729; in the data active = activation above about 16%
Target sequence (O95136 whole entry, looked up): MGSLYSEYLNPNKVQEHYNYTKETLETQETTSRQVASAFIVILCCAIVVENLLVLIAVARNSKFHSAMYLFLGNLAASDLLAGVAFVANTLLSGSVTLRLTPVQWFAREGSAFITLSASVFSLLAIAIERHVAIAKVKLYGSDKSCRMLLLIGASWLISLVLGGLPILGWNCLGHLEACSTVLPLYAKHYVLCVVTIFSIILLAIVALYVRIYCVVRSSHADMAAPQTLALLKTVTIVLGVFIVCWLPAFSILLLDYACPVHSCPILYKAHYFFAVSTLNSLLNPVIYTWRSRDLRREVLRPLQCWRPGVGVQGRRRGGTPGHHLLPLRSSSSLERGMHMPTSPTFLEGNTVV
S1P2 antag: blocks the human S1P2 receptor | O95136 | 97,000 tested, 0.21% active | cell-based S1P2 antagonist assay, inhibition at 5 uM | inhibition, % at 5 µM; in the data active = inhibition above about 45%;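 also: CRE beta-lactamase reporter cells expressing human S1P2 stimulated with S1P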
Smad3 inh: Smad3 (human) transcription factor binding inhibition; TR-FRET Smad3/Dy647-FoxH1 peptide binding, europium anti-His; inhibition, % at 25 µM; 88,000 tested, 0.29% active;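 active = compounds that reduce the energy-transfer binding signal between the protein and its labelled peptide by more than half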
GALR2 ag: activates the human galanin receptor 2; GALR2-expressing cells, agonist activation read-out; activation, % (concentration not given with the values); 140,000 tested, 0.48% active; AID 803; in the data active = activation above about 5%, passing the limit was not always enough
GALR2 blocker: blocks the human galanin receptor 2; AID 828; GALR2-expressing cells, antagonist mode; 140,000 tested, 0.39% active; inhibition, % at 4 µM; in the data active = inhibition above about 27%;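 also: cells stimulated with galanin 1-16 at roughly its EC80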
Hits are given with their value; [ ] = remark or other dose.

c1ccc(/C(=N\Nc2nc3ccccc3s2)c2ccccn2)cc1 was read as Smad3 inh inactive.
For CN(C)CN1CSC(=S)N(CN(C)C)C1 the results were Smad3 inh inactive.
O=c1oc2ccccc2c(O)c1/C=N/c1nc(-c2ccc(O)c(O)c2)cs1 was read as Smad3 inh inactive.
For Cc1cc(C)n(CCc2nc3c4ccccc4nc(SCc4ccc(C#N)cc4)n3n2)n1 the results were MT1-MMP txn act inactive and Smad3 inh inactive.
CCN1CCCCC(=N/O)/C(=N\O)CCCC1 was read as Smad3 inh inactive.
Screening C[C@@]12CC[C@H]3c4ccc(O)cc4CC[C@@H]3[C@H]1CC[C@H]2OC(=O)CCc1ccccc1 returned Smad3 inh inactive.
For CCc1c(C)nc2ncnn2c1NCCc1ccc(OC)c(OC)c1 the results were MT1-MMP txn act inactive, S1P2 agonist inactive, S1P2 antag inactive, Smad3 inh inactive, GALR2 ag inactive and GALR2 blocker inactive.
`Cc1cc(N/N=C/c2cccc(Cl)c2)nc(NCc2ccccc2)n1` gave GALR2 ag inactive and GALR2 blocker inactive.
Screening OC(COc1ccc(C2C=CCC2)cc1)CN1CCCCC1 (centres undefined) returned MT1-MMP txn act inactive, S1P2 agonist inactive, S1P2 antag inactive, Smad3 inh 66.9, GALR2 ag inactive and GALR2 blocker inactive.
`Fc1ccc(-n2nnnc2-c2cnc(-c3cccs3)nc2C(F)(F)F)cc1` gave S1P2 agonist inactive, S1P2 antag 76, GALR2 ag inactive and GALR2 blocker inactive.
For N=C(N)SCCSC(=N)N the results were Smad3 inh 68.
Screening CCOc1ccc(/C=N/N2C(=O)C(CC(=O)Nc3ccc(F)cc3F)SC2=NC)cc1OC (centres undefined) returned GALR2 ag 6.0 and GALR2 blocker inactive.
For NC(=O)C[C@H](N)C(N)=O the results were Smad3 inh inactive.
Screening c1ccc2c(c1)CCN(c1ncnc3c1[nH]c1ccccc13)C2 returned MT1-MMP txn act inactive.
`CN(Cc1cccc2ccccc12)Cc1cccc2ccccc12` gave Smad3 inh inactive.
For CCOC(=O)c1c(/N=C/c2cccc([N+](=O)[O-])c2O)sc(C)c1C the results were GALR2 ag inactive and GALR2 blocker inactive.
For COc1ccc(OC)c(NC(=O)CSc2nc3c(c(=O)n(C)c(=O)n3C)n2C)c1 the results were MT1-MMP txn act inactive, S1P2 agonist 17.5, S1P2 antag inactive, Smad3 inh inactive, GALR2 ag inactive and GALR2 blocker inactive.
COc1ccc(-c2cn3c(C)c(C(=O)Nc4ccncc4)sc3n2)cc1 was read as MT1-MMP txn act inactive, S1P2 agonist inactive, S1P2 antag inactive, Smad3 inh inactive, GALR2 ag inactive and GALR2 blocker inactive.
For C[N+]1(C)CCO[C@](O)(c2ccccc2)C1 the results were Smad3 inh inactive.
Screening CCOC(=O)c1ccc(NC(=S)N2CCSC2c2ccc(OC)cc2)cc1 (centres undefined) returned GALR2 ag inactive and GALR2 blocker inactive.
Screening CCNc1ccc2c(Cl)cc(=O)oc2c1 returned MT1-MMP txn act inactive, S1P2 agonist inactive, S1P2 antag 47.4, Smad3 inh inactive, GALR2 ag inactive and GALR2 blocker inactive.
For O=C(O)c1c2c(c(O)c3c1CN(C1CCCCC1)CO3)OCN(C1CCCCC1)C2 the results were Smad3 inh 62.
`Nc1[nH]c(=S)[nH]c(=O)c1N=Nc1c(Br)cc(S(N)(=O)=O)cc1Br` gave Smad3 inh 54.
CCc1nc2ccccc2c(C(=O)OCC(=O)Nc2cccc(S(=O)(=O)N3CCOCC3)c2)c1C was read as MT1-MMP txn act inactive, S1P2 agonist 18, S1P2 antag inactive, Smad3 inh 89, GALR2 ag inactive and GALR2 blocker inactive.
Screening CN1C(=O)/C(=C/c2ccccc2OCc2ccccc2)NC1=S returned GALR2 ag inactive and GALR2 blocker inactive.
`CCCCc1ccc(NC(=O)COc2ccc(C(=O)Nc3ccccc3C)cc2)cc1` gave GALR2 ag 5.8 and GALR2 blocker inactive.
`C[C@@]12CC[C@@H]3[C@H](CCC4=CC(=O)CC[C@]43C)[C@H]1CC[C@H]2C(=O)COS(=O)(=O)c1ccc(Br)cc1` gave Smad3 inh inactive.
O=C(Cc1ccccc1)Nc1nc2ccccc2s1 was read as MT1-MMP txn act 2, S1P2 agonist inactive, S1P2 antag inactive, Smad3 inh inactive, GALR2 ag inactive and GALR2 blocker inactive.
CCn1cc(C(=O)NC(C)C23CC4CC(CC(C4)C2)C3)cn1 (centres undefined) was read as GALR2 ag inactive and GALR2 blocker inactive.
Screening OC[C@H](S)CS returned Smad3 inh 86.
Screening CC1C/C(=C/c2cccn2C)C(=O)/C(=C/c2cccn2C)C1 (centres undefined) returned MT1-MMP txn act inactive, S1P2 agonist inactive, S1P2 antag 59, Smad3 inh inactive, GALR2 ag inactive and GALR2 blocker inactive.
`COc1ccc(-n2c(NC(=O)c3ccc(Br)o3)c(C#N)c3nc4ccccc4nc32)cc1` gave S1P2 agonist inactive, S1P2 antag inactive, GALR2 ag 5.4 and GALR2 blocker inactive.
For CSc1nc(N(CCO)CCO)c2sc3nc(-c4ccco4)c4c(c3c2n1)CCC4 the results were MT1-MMP txn act inactive, Smad3 inh inactive, GALR2 ag inactive and GALR2 blocker inactive.
For O=C(Nc1ccccc1)N(Cc1ccc2c(c1)OCO2)Cc1nc2ccccc2c(=O)[nH]1 the results were MT1-MMP txn act inactive, S1P2 agonist 21.0, S1P2 antag inactive, Smad3 inh inactive, GALR2 ag inactive and GALR2 blocker inactive.
CS(=O)(=O)c1ncc(Cl)c(C(=O)Nc2ccc(N3CCOCC3)cc2)n1 was read as MT1-MMP txn act inactive, Smad3 inh inactive, GALR2 ag inactive and GALR2 blocker 29.
For COc1ccccc1N=Nc1nc(-c2ccccc2)c(-c2ccccc2)[nH]1 the results were GALR2 ag inactive and GALR2 blocker inactive.
For NC(=O)CSc1nc2scc(-c3ccco3)c2c(=O)n1-c1ccccc1 the results were MT1-MMP txn act inactive, S1P2 agonist inactive, S1P2 antag inactive, Smad3 inh inactive, GALR2 ag inactive and GALR2 blocker inactive.
`C[C@H]1C[C@@H]2[C@@H]3CCC4=CC(=O)C=C[C@@]4(C)[C@@]3(F)[C@H](O)C[C@@]2(C)[C@]1(O)C(=O)COP(=O)(O)O` gave Smad3 inh inactive.
For CCN(CC)c1ccc(-c2nn3c(-c4n[nH]c5c4CCC5)nnc3s2)cc1 the results were MT1-MMP txn act inactive, S1P2 agonist inactive, S1P2 antag inactive, Smad3 inh inactive, GALR2 ag 6.3 and GALR2 blocker inactive.

From PubChem BioAssay
